“And” between values parts separate entries of the source, which are not always exact repeats. Equal entries are not always repeated. Inconclusive results are not listed. The source made the active and inactive calls. The calls were made as follows, unless noted: active = hit-call score of the fitted dose curve at least 0.9, where 1 is the maximum; inactive = score below 0.9.
How the values were obtained:
[1] = read-out: Tumor necrosis factor receptor 1 (TNFRSF1A), TNFRSF1A (gene 7132); experiment: LTEA_HepaRG_TNFRSF1A: Life Technologies and Expression Analysis (LTEA) Assay for Tumor necrosis factor receptor 1 (TNFRSF1A) using HepaRG (AID 2283535); details: mRNA level, 48 h; actives raise or lower the signal
In short: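 mRNA measured by qRT-PCR (TaqMan, Fluidigm arrays) against ACTB/GAPDH/POLR2A housekeepers after 48 h chemical exposure of HepaRG cells. Top concentration 100 uM, half-log 8-point series, duplicates; vehicle 0.5% DMSO, both fit directions.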

[2] = read-out: Thyroid Hormone Responsive (THRSP), THRSP (gene 7069); experiment: LTEA_HepaRG_THRSP: Life Technologies and Expression Analysis (LTEA) Assay for Thyroid Hormone Responsive (THRSP) using HepaRG (AID 2283536); details: mRNA level, 48 h; actives raise or lower the signal
In short: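 Cell model: human HepaRG, approx. 100,000 cells/well, 0.5% DMSO vehicle. Exposure lasts 48 h; phenobarbital 1 mM serves as induction positive control. Gene expression is measured by qRT-PCR against three endogenous control genes.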

[3] = read-out: Cellular tumor antigen p53 (Homo sapiens) (UniProt P04637); experiment: LTEA_HepaRG_TP53: Life Technologies and Expression Analysis (LTEA) Assay for Tumor Protein P53 (TP53) using HepaRG (AID 2283537); details: mRNA level, 48 h; actives raise or lower the signal
In short: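 Differentiated HepaRG cells in serum-free induction medium exposed 48 h in duplicate to 8 half-log concentrations, top 100 uM, 0.5% DMSO. TP53 mRNA by TaqMan qRT-PCR (Fluidigm), normalized to ACTB, GAPDH, POLR2A; fitted bidirectionally versus DMSO.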

[4] = read-out: UDP glucuronosyltransferase (UGT1A1), UGT1A1 (gene 54658); experiment: LTEA_HepaRG_UGT1A1: Life Technologies and Expression Analysis (LTEA) Assay for UDP glucuronosyltransferase (UGT1A1) using HepaRG (AID 2283538); details: mRNA level, 48 h; actives raise or lower the signal
In short: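 HepaRG, 48 h chemical exposure (top 100 uM, half-log 8-pt, 0.5% DMSO vehicle), duplicate wells; qRT-PCR (TaqMan, Fluidigm array) for UGT1A1 mRNA, housekeeping-normalized; bidirectional curve fit vs DMSO baseline.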

[5] = read-out: UDP glucuronosyltransferase (UGT1A6), UGT1A6 (gene 54578); experiment: LTEA_HepaRG_UGT1A6: Life Technologies and Expression Analysis (LTEA) Assay for UDP glucuronosyltransferase (UGT1A6) using HepaRG (AID 2283539); details: mRNA level, 48 h; actives raise or lower the signal
In short: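 Expression was quantified by TaqMan qRT-PCR on Fluidigm arrays with ACTB/GAPDH/POLR2A normalization and bidirectional fitting against 0.5% DMSO. HepaRG cells (~100,000/well) were treated in duplicate for 48 h at eight half-log concentrations up to 100 uM in serum-free induction medium.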

[6] = read-out: X-box binding protein 1 (XBP1), XBP1 (gene 7494); experiment: LTEA_HepaRG_XBP1: Life Technologies and Expression Analysis (LTEA) Assay for X-box binding protein 1 (XBP1) using HepaRG (AID 2283540); details: mRNA level, 48 h; actives raise or lower the signal
In short: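 XBP1 transcript by qRT-PCR (housekeeping-normalized: ACTB, GAPDH, POLR2A) after 48 h chemical treatment of HepaRG cells, 8-point half-log series topping at 100 uM, vehicle 0.5% DMSO. Gain and loss of signal fitted relative to DMSO.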

[7] = LTEA_HepaRG_LDH_cytotoxicity: Cytotoxicity Assessment in the Life Technologies and Expression Analysis (LTEA) Assay (AID 2283563; active = hit-call score of the fitted dose curve at least 0.9, where 1 is the maximum;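 as to AC50: LDH activity released into spent culture medium as a marker of cell death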)
In short: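 LDH release into culture medium read after 48 h chemical treatment of HepaRG cells. Duplicate wells, eight-point half-log series topping at 100 uM, 0.5% DMSO vehicle and baseline.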

[8] = TOX21_p53_BLA_p2_viability: Viability Assessment in the Tox21 HCT-116 p53 Agonism Beta-lactamase Assay, Phase 2 (AID 2283591; active = hit-call score of the fitted dose curve at least 0.9, where 1 is the maximum;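 also: compound exposure lasted 16 h at 37 °C; actives lower the ATP signal meaning cytotoxicity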)
In short: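 HCT-116 p53-bla cells (4000/well) rested 5 h at 37C, then received compounds in DMSO (217-fold dilution) for 16 h at 37C, 5% CO2. After the CCF4 read, CellTiter-Glo was added; ATP luminescence was read after 30 min at room temperature.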

[9] = target: Cellular tumor antigen p53 (Homo sapiens) (UniProt P04637); experiment: TOX21_p53_BLA_p2_ratio: Tox21 HCT-116 p53 Agonism Beta-lactamase Assay, Ratio, Phase 2 (AID 2283592; active = hit-call score of the fitted dose curve at least 0.9, where 1 is the maximum)
Cellular tumor antigen p53 (Homo sapiens), sequence (P04637 whole entry, looked up): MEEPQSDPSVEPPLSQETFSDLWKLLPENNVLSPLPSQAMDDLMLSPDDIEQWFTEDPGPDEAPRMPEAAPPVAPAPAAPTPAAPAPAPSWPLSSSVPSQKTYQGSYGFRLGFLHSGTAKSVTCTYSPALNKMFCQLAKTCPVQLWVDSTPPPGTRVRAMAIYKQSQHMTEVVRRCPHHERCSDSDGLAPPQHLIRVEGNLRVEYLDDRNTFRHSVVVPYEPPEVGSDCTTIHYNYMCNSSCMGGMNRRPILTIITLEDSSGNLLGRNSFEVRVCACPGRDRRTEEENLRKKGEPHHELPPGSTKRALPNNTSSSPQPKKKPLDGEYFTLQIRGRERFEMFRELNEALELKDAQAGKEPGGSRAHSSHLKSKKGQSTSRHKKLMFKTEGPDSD
In short: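 Read-out is the blue/green (460/530 nm, 405 nm excitation) ratio after 2 h CCF4-AM loading, fitted as gain versus DMSO. Compounds, pinned at 217-fold dilution from DMSO stocks, stayed 16 h on HCT-116 beta-lactamase reporter cells seeded 5 h earlier.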

[10] = ATG_XTT_Cytotoxicity: Cytotoxicity Assessment in the Attagene TRANS-FACTORIAL HepG2 Assay (AID 2283584; active = hit-call score of the fitted dose curve at least 0.9, where 1 is the maximum)
In short: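 Viability endpoint from XTT after 24 h chemical exposure of reporter-transfected human HepG2 liver cells; signal loss fitted relative to DMSO negative control.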

Measured: AC50

O=C1CCC(C2CCCCC2)CC1
not listed: [10]
inactive: all other assays above

CC1(C)NC(=O)N(c2ccc([N+](=O)[O-])c(C(F)(F)F)c2)C1=O
active: [3] 78.2 µM
not listed: [8]
inactive: all other assays above

CCCCOC(=O)c1ccc(O)cc1
not listed: [8] | [10]
inactive: all other assays above

CCCC(=O)OCCC(C)C
not listed: [8] | [10]
inactive: all other assays above

OCCO
active: [3] 9.97 µM
not listed: [8] | [10]
inactive: all other assays above

CN1C(=O)N(c2ccccc2Br)Cc2cnc(Nc3ccc4c(c3)OCC(CO)O4)nc21 (stereo not given)
active: [1] 83.7 µM | [4] 85.6 µM | [5] 81.5 µM | [7] 67.9 µM | [9] 4.26 µM
inactive: [2] | [3] | [6]

CCCCCCCCOC(=O)c1cc(O)c(O)c(O)c1
active: [9] 50 µM
not listed: [8] | [10]
inactive: all other assays above

CCOC(=O)O[C@H](C)OC(=O)c1ccc2c(c1)cc(C(=O)NC1CCN(C(C)C)CC1)n2Cc1cc(-c2ccc(Cl)s2)on1
active: [2] 16 µM | [7] 79.2 µM | [9] 27.9 µM
not listed: [8] | [10]
inactive: all other assays above

COc1cc(C(=O)NC2CCN(C)CC2)ccc1Nc1ncc2c(n1)N(C1CCCC1)CC(F)(F)C(=O)N2C
active: [1] 4.65 µM | [2] 0.923 µM | [3] 8 µM | [4] 21 µM | [5] 8.85 µM | [6] 10.8 µM | [7] 16.5 µM | [9] 0.00393 µM

O=C1c2ccccc2C(=O)N1CCc1noc(-c2ccc(CN3CCCCCC3)s2)n1
active: [4] 17.8 µM
not listed: [8] | [10]
inactive: all other assays above

O=c1ccc2ccccc2o1
active: [4] 65.4 µM
not listed: [8] | [10]
inactive: all other assays above

O=C1O[C@H]([C@@H](O)CO)C(O)=C1O
not listed: [6] | [8] | [10]
inactive: all other assays above

CN(C)C(=O)C1(N2CCCCC2)CCN(CC[C@@]2(c3ccc(Cl)c(Cl)c3)CN(C(=O)c3ccccc3)CCO2)CC1
active: [1] 27.5 µM | [2] 24.2 µM | [3] 47.2 µM | [4] 27.6 µM | [5] 25.7 µM | [7] 20 µM | [9] 70.9 µM
inactive: [6]

Oc1ccc2ccccc2c1
not listed: [8] | [10]
inactive: all other assays above

Cc1occc1C(=O)Nc1ccc(C(=O)N2CCC(F)(F)/C(=C\C(=O)N3CCC(N4CCCCC4)CC3)c3ccccc32)cc1
active: [4] 54.3 µM | [7] 49.6 µM
not listed: [8] | [10]
inactive: all other assays above

CCCCCCCCCCCO
not listed: [8] | [10]
inactive: all other assays above

CCCCOC(=O)CC(CC(=O)OCCCC)(OC(C)=O)C(=O)OCCCC
not listed: [8] | [10]
inactive: all other assays above

Cc1ccc(C(C)C)cc1
not listed: [8] | [10]
inactive: all other assays above

CC(O)CC(C)(C)O (stereo not given)
not listed: [8] | [10]
inactive: all other assays above

C[C@]12CC[C@@H]3c4ccc(O)cc4CC[C@H]3[C@@H]1CC[C@H]2O
active: [4] 2.42 µM | [9] 15.9 µM
inactive: [1] | [2] | [3] | [5] | [6]

CCCCCCCCOc1ccc(C(=O)c2ccccc2)c(O)c1
active: [4] 20.4 µM
not listed: [8] | [10]
inactive: all other assays above

Cc1oc2c(NC(=O)c3c(Cl)cccc3Cl)cccc2c1C(C)(C)O
active: [2] 86.8 µM | [3] 82.1 µM | [4] 50 µM | [5] 46.9 µM | [6] 11.3 µM
inactive: [1] | [8] | [9]

C[C@]12CC[C@@H]3c4ccc(O)cc4CC[C@H]3[C@@H]1CCC2=O
active: [4] 5.13 µM
not listed: [3] | [8] | [10]
inactive: all other assays above

c1ccc2ccccc2c1
active: [4] 17.4 µM
not listed: [8] | [10]
inactive: all other assays above

Clc1ccccc1C(c1ccccc1)(c1ccccc1)n1ccnc1
active: [2] 29.9 µM | [3] 28 µM | [4] 28 µM | [5] 15.8 µM | [7] 70.7 µM | [9] 64.8 µM and 19 µM
inactive: [1] | [6]

Clc1cc(Cl)c2c(c1)N=C1CCCCCN1C2
not listed: [8] | [10]
inactive: all other assays above

Cc1ncc(CO)c(CO)c1O
not listed: [7] | [10]
inactive: all other assays above

CO[C@H]1/C=C/O[C@@]2(C)Oc3c(C)c(O)c4c(O)c(c(/C=N/N5CCN(C)CC5)c(O)c4c3C2=O)NC(=O)/C(C)=C\C=C\[C@H](C)[C@H](O)[C@@H](C)[C@@H](O)[C@@H](C)[C@H](OC(C)=O)[C@@H]1C
active: [2] 12 µM | [4] 0.395 µM
not listed: [8] | [10]
inactive: all other assays above

Cc1cc2c(cc1C(F)(F)F)N(C(=O)Nc1ccc(Oc3cccnc3C)nc1)CC2
inactive: [2] | [6] | [9]
active: [1] 73.6 µM | [3] 75 µM | [4] 81.4 µM | [5] 76.1 µM | [7] 70.5 µM

CC[C@@H]1C[C@H](N(Cc2cc(C(F)(F)F)cc(C(F)(F)F)c2)C(C)=O)c2cc(C(F)(F)F)ccc2N1C(=O)OC(C)C
active: [4] 0.546 µM
not listed: [8] | [10]
inactive: all other assays above

Oc1ccccc1
not listed: [8] | [10]
inactive: all other assays above

CN1C(=O)CC[C@H]1c1cccnc1
not listed: [8] | [10]
inactive: all other assays above

COc1ccc2cc(S(=O)(=O)N[C@H](CC(=O)N[C@H](Cc3ccc(CN4[C@H](C)CCC[C@@H]4C)cc3)C(=O)N(C)C(C)C)c3ccc4c(c3)OCO4)ccc2c1
inactive: [2] | [6]
active: [1] 21.2 µM | [3] 24.1 µM | [4] 26 µM | [5] 23.2 µM | [7] 20.7 µM | [9] 70.3 µM

CC/C(=C(/CC)c1ccc(O)cc1)c1ccc(O)cc1
active: [1] 93.8 µM | [2] 21.7 µM | [4] 93.9 µM | [5] 76.7 µM | [6] 89.9 µM | [7] 89.2 µM | [9] 3.29 µM and 5.64 µM
inactive: [3]

O=C(O)c1ccccc1-n1cc(C(=O)O)c(=O)c2cc(Nc3c(F)cc(F)cc3Cl)c(Cl)cc21
active: [1] 0.0319 µM | [5] 0.0904 µM
not listed: [8] | [10]
inactive: all other assays above

CCCCCc1ccc(N)cc1
not listed: [8] | [10]
inactive: all other assays above

CCCCCCCC[Si](OCC)(OCC)OCC
not listed: [8] | [10]
inactive: all other assays above

O=C=NCCCCCCN=C=O
not listed: [8] | [10]
inactive: all other assays above

O=C(O)c1ccccc1C(=O)OCc1ccccc1
active: [4] 24.3 µM
not listed: [7]
inactive: all other assays above

CCCOC(=O)c1cc(O)c(O)c(O)c1
active: [4] 1.73 µM
not listed: [8] | [10]
inactive: all other assays above

From PubChem BioAssay (EPA / NIEHS)
